Inconclusive results are not listed. Active and inactive are the calls of the source. The calls were made as follows: active = hit-call score of the fitted dose curve at least 0.9, where 1 is the maximum; inconclusive = response in the unintended direction; inactive = score below 0.9.
Each compound was assayed against Agonist Androgen Response Element (ARE), AR (gene 367) (UniProt P10275) (assay: OT_AR_ARELUC_AG_1440: Odyssey Thera (OT) 24-hour CHO-K1 Luciferase Assay for Agonist Androgen Response Element (ARE) (AID 2283379)).
Method in brief: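 Gain-of-signal reporter endpoint: cells (CHO-K1, hamster) are treated 24 h, luciferin/ATP reagent added, and luminescence compared with DMSO baseline.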

Chain of Agonist Androgen Response Element (ARE), AR (gene 367) (P10275 whole entry, looked up): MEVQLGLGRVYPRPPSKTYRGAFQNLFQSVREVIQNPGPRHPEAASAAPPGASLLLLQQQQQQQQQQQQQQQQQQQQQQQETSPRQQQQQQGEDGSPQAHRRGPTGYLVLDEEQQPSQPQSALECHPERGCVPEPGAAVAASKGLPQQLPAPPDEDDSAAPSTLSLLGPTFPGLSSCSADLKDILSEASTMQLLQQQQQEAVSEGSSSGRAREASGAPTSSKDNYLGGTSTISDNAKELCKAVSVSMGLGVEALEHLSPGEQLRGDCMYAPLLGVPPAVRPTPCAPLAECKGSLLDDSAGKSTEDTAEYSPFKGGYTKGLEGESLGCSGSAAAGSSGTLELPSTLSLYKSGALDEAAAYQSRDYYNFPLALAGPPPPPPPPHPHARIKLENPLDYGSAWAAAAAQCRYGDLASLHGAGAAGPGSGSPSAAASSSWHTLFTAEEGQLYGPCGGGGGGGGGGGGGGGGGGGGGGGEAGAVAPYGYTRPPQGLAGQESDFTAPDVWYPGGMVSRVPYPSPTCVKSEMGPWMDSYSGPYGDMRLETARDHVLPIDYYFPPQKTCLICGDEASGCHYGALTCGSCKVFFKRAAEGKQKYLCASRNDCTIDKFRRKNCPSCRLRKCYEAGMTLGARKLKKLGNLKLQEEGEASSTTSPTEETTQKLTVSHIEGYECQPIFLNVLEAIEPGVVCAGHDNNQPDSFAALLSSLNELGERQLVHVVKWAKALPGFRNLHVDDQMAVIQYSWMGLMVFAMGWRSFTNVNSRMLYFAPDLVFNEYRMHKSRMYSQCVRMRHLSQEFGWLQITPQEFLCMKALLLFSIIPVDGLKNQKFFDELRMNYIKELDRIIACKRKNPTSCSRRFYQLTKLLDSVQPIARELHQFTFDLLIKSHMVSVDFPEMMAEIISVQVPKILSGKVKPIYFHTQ

| SMILES | AC50 | outcome |
| --- | --- | --- |
| O=C(N[C@H]1CN2CCC1CC2)c1cc2ccoc2cn1 | 71.8 µM (active) | – |
| O=C(NC(=O)c1c(F)cccc1F)Nc1cc(Cl)c(OC(F)(F)C(F)F)c(Cl)c1 | – | inactive |
| Cc1ccccc1CO[C@@H]1C[C@@]2(C(C)C)CC[C@]1(C)O2 | – | inactive |
| c1cc2ccc3cccc4ccc(c1)c2c34 | – | inactive |
| CCNc1nc(NC(C)C)nc(SC)n1 | – | inactive |

Each compound was assayed against Estrogen receptor beta (Homo sapiens) (UniProt Q92731) (assay: OT_ER_ERbERb_1440: Odyssey Thera (OT) 24-hour HEK293T Protein-Complementation Assay for Estrogen Receptor-beta/-beta Homodimer (AID 2283380);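 also: scored as signal increase over DMSO baseline for both agonists and antagonists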).
Method in brief: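 HEK293T cells stably expressing ER beta LBD (aa 310-547) homodimer fragment-complementation reporter, dosed 24 h. Cells formaldehyde-fixed, Draq5-stained; gain in nuclear (agonist) or nuclear plus cytoplasmic (antagonist) fluorescence versus DMSO read by laser scanning cytometry.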

Chain of Estrogen receptor beta (Homo sapiens) (Q92731 whole entry, looked up, the tested form may be a part): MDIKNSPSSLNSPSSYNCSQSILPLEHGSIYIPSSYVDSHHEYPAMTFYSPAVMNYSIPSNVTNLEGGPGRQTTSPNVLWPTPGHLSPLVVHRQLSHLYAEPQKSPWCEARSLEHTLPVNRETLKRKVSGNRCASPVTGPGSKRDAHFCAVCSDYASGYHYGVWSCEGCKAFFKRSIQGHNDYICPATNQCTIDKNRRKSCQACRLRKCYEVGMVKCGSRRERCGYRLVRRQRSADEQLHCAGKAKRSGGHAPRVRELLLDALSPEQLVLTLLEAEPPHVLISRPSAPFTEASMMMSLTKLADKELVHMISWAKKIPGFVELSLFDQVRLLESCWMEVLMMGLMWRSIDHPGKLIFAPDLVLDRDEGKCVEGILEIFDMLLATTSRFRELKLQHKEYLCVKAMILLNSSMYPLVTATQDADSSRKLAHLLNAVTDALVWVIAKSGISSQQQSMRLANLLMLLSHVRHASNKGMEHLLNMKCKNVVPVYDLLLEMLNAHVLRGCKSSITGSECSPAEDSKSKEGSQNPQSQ

| SMILES | AC50 | outcome |
| --- | --- | --- |
| COc1ccc(O)c(C(C)(C)C)c1 | 57.3 µM (active) | – |
| Cc1ccccc1O | – | inactive |
| C1CC2OC2CC1C1CO1 (stereo not given) | – | inactive |
| CO/C=C(/C(=O)OC)c1ccccc1COc1cccc(C(F)(F)F)n1 | – | inactive |
| Cc1cccc(C)c1N | – | inactive |
| C[C@]12CCC(=O)C=C1CC[C@@H]1[C@@H]2CC[C@]2(C)C(=O)CC[C@@H]12 | – | inactive |
| O=C(N[C@H]1CN2CCC1CC2)c1cc2ccoc2cn1 | – | inactive |
| O=C(NC(=O)c1c(F)cccc1F)Nc1cc(Cl)c(OC(F)(F)C(F)F)c(Cl)c1 | – | inactive |
| Cc1ccccc1[N+](=O)[O-] | – | inactive |
| N#Cc1ccc(N(CC(N)=O)CC(F)(F)F)cc1C(F)(F)F | – | inactive |
| Clc1ccc(Cl)cc1 | – | inactive |
| CN(C)CCO | – | inactive |
| CCNc1nc(NC(C)C)nc(SC)n1 | – | inactive |
| CN(C)c1nc(=O)n(C2CCCCC2)c(=O)n1C | – | inactive |
| CCC(C)c1cc([N+](=O)[O-])cc([N+](=O)[O-])c1O (stereo not given) | – | inactive |
| O=C(O)C(F)(F)C(F)(F)C(F)(F)C(F)(F)C(F)(F)F | – | inactive |
| CCC(C)(CC)c1cc(NC(=O)c2c(OC)cccc2OC)on1 | – | inactive |
| O=S(=O)(O)C(F)(F)C(F)(F)C(F)(F)C(F)(F)F | – | inactive |
| ClC1=C(Cl)[C@]2(Cl)[C@@H]3[C@@H](Cl)[C@H]4O[C@H]4[C@@H]3C1(Cl)C2(Cl)Cl | 14.4 µM (active) | – |
| OCC(O)CO | – | inactive |

Source: PubChem BioAssay (EPA / NIEHS)
